About 64,000 (15%) of roughly 420,000 compounds were called active. Not shown: some 27% with an inconclusive outcome. Calls follow the shape of the dose curve; as a rule, active = well fitted inhibition curve with a large enough effect; inconclusive = small, poorly fitted or top-dose-only effect; inactive = flat fitted curve, though single readings scatter. Not all results are given here.
test: qHTS for Inhibitors of human tyrosyl-DNA phosphodiesterase 1 (TDP1): qHTS in cells in absence of CPT; conditions: DT40 Tdp1-/- hTDP1 cells, no CPT, ATP luminescence, 48 h; activity change, negative = growth inhibition: at 46.2 µM (top of the series); also: nearly all actives have a fitted effect of over 55% in size
Outline: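 Chicken DT40 Tdp1-/- cells complemented with human TDP1, screened without camptothecin (DMSO vehicle only), 400 cells/well. Compounds pin-transferred, cells incubated at 37 °C for at least 48 hr. Growth read as ATP-dependent luminescence (CellTiter-Glo, 30 min at RT).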
% is scaled to controls: 0 for no effect and ±100 for the full control effect; potency is read from the fitted curve at half-maximal effect.

Q: With Cc1ccc(S(=O)(=O)n2cccc2CO)cc1 as the compound, how does the “activity change, negative = growth inhibition” value read?
A: Its value is -3.56% (inactive).

Q: With Cc1ccc(CNC(=O)CCNS(=O)(=O)c2cccc3nonc23)cc1 as the compound, how does the “activity change, negative = growth inhibition” value read?
A: The value was -8.67% (inactive).

Q: With COc1ccc(CC(=O)N2N=C(C)CC2(O)C(F)(F)F)cc1 (stereo unspecified) as the compound, how does the Potency read?
A: The Potency was 3.26 µM (active).

Q: Which “activity change, negative = growth inhibition” value does the source give for COc1cc(NC(=O)c2cc3ccc4cccnc4c3[nH]2)cc(OC)c1OC here?
A: The value was -8.52% (inactive).

Q: With Cc1ccc(CNC(=O)Cn2cnc3c(NCc4ccccc4)ncnc32)o1 as the compound, how does the Potency read?
A: Its Potency is 8.2 µM (active).

Q: For Cc1ccc2c(C)c(C(=O)N(C)Cc3ccncn3)oc2c1C, which “activity change, negative = growth inhibition” value is on record?
A: The value was 15.4% (inactive).

Q: Which Potency does the source give for O=c1cc(CCl)nc2scc(-c3ccccc3)n12 here?
A: Its Potency is 16.4 µM (active).

Q: For Cc1nn(Cc2ccccc2Cl)c(C)c1NC(=O)Cn1nc([N+](=O)[O-])c(Cl)c1C, which “activity change, negative = growth inhibition” value is on record?
A: Its value is -1.09% (inactive).

Q: With CC1Cc2ccccc2N1S(=O)(=O)c1c(N)n(C)c(=O)n(C)c1=O (stereo unspecified) as the compound, how does the “activity change, negative = growth inhibition” value read?
A: The value was 0.0607% (inactive).

Q: Which “activity change, negative = growth inhibition” value does the source give for CCOC(=O)C1CCCN(S(=O)(=O)c2ccc3c(c2)C(C)(C)C(=O)N3C)C1 (stereo unspecified) here?
A: The value was -17.4% (inactive).

Q: With O=C(N/N=C/c1c[nH]c2ccccc12)c1cc2ccccc2o1 as the compound, how does the Potency read?
A: The Potency was 14.6 µM (active).

Q: With CC(C)=CCN1CCN(Cc2ccc(Oc3ncccn3)cc2)CC1CCO (stereo unspecified) as the compound, how does the “activity change, negative = growth inhibition” value read?
A: The value was -1.59% (inactive).

Q: For O=C1NC[C@@H](c2ccccc2)OC(=O)[C@H](Cc2ccc(F)cc2)CC/C=C/C[C@H]1CC(=O)N(CCO)Cc1ccccc1, which Potency is on record?
A: Its Potency is 14.6 µM (active).

Q: Which “activity change, negative = growth inhibition” value does the source give for CCOC(=O)c1c(NC(=O)CSc2nnc(C)c(=O)[nH]2)sc2c1CCC2 here?
A: Its value is -22.8% (inactive).

Q: With CCc1cccc(NC(=O)COC(=O)C2CCN(c3ccc(C(F)(F)F)cn3)CC2)c1 as the compound, how does the Potency read?
A: The Potency was 8.2 µM (active).

Q: For COc1cccc(NC(=O)C2CCN(c3cc(C)nc4c(-c5ccc(Cl)cc5)c(C)nn34)CC2)c1, which “activity change, negative = growth inhibition” value is on record?
A: The value was -9.69% (inactive).

Q: For Cc1cc(C)cc(C(=O)NC(CC(N)=O)c2ccc(N3CCC(N4CCCCC4)CC3)c([N+](=O)[O-])c2)c1 (stereo unspecified), which “activity change, negative = growth inhibition” value is on record?
A: The value was 3.31% (inactive).

Q: With CCc1nnc(NC(=O)c2c(O)c3c([nH]c2=O)CCCC3)s1 as the compound, how does the “activity change, negative = growth inhibition” value read?
A: The value was -24.8% (inactive).

Q: For C(=N/Nc1cc(N2CCOCC2)nc(N2CCOCC2)n1)/c1ccccc1, which Potency is on record?
A: The Potency was 20.6 µM (active).

Q: With CCCc1cc(=O)[nH]c(SCC(=O)Nc2ccc(S(=O)(=O)N3CCCC3)cc2)n1 as the compound, how does the “activity change, negative = growth inhibition” value read?
A: The value was -2.47% (inactive).

Q: With COc1cccc(OC)c1C(=O)NC(=S)NCc1ccco1 as the compound, how does the “activity change, negative = growth inhibition” value read?
A: The value was -16.1% (inactive).

Q: For Cc1ccccc1Nc1c([N+](=O)[O-])ccc2nonc12, which “activity change, negative = growth inhibition” value is on record?
A: Its value is -9.27% (inactive).

Q: With C[C@H](CO)N1C[C@H](C)[C@H](CN(C)CC2CC2)Oc2ccc(NC(=O)CCN3CCOCC3)cc2C1=O as the compound, how does the “activity change, negative = growth inhibition” value read?
A: The value was -4.56% (inactive).

Q: Which “activity change, negative = growth inhibition” value does the source give for CC(O)c1ccc(OCCN(C)c2ccccn2)cc1 (stereo unspecified) here?
A: Its value is -6.31% (inactive).

Q: With CC(=O)c1ccc(OC(=O)N2CCOCC2)cc1 as the compound, how does the “activity change, negative = growth inhibition” value read?
A: The value was -11.9% (inactive).

Q: For COCCCNC(=S)NC(=O)c1ccc([N+](=O)[O-])cc1, which “activity change, negative = growth inhibition” value is on record?
A: Its value is -23.1% (inactive).

Q: With CC(C)(CNC(=O)CNC(=O)C1CCCCC1)N1CCOCC1 as the compound, how does the “activity change, negative = growth inhibition” value read?
A: Its value is -16.2% (inactive).

Q: For Oc1ccccc1CNc1ncc(Br)cc1Br, which “activity change, negative = growth inhibition” value is on record?
A: Its value is -23.9% (inactive).

Q: For CCNc1c(NS(=O)(=O)c2ccc(C3CCCCC3)cc2)c(=O)oc2ccccc12, which Potency is on record?
A: Its Potency is 16.4 µM (active).

Q: With COc1cc(C(=O)Nn2c(O)c(C3=c4ccccc4=NC3=O)sc2=S)ccc1O as the compound, how does the “activity change, negative = growth inhibition” value read?
A: The value was -4.32% (inactive).

Q: Which “activity change, negative = growth inhibition” value does the source give for CCCCC/C=C\CC1OC1CCCCCCCC(=O)O (stereo unspecified) here?
A: The value was -12.2% [at 0.628 µM] (inactive).

Q: For Cn1ncc2c(N3CCCCC3)nc(NCCCO)nc21, which “activity change, negative = growth inhibition” value is on record?
A: The value was -1.11% (inactive).

Q: With CS(=O)(=O)N(CC(=O)Nc1ccc(F)cc1)C1CCCCC1 as the compound, how does the “activity change, negative = growth inhibition” value read?
A: Its value is -1.03% (inactive).

Q: With CCOc1ccc(OCC(=O)Nc2c3c(nn2C(C)(C)C)CS(=O)(=O)C3)cc1 as the compound, how does the “activity change, negative = growth inhibition” value read?
A: Its value is 4.73% (inactive).

Q: With CC(C)NC(=O)CCCn1c(=S)[nH]c2cc3c(cc2c1=O)OCO3 as the compound, how does the “activity change, negative = growth inhibition” value read?
A: The value was -20.5% (inactive).

Q: With COc1ccc(C)cc1S(=O)(=O)NCCc1ccccc1 as the compound, how does the “activity change, negative = growth inhibition” value read?
A: The value was -19.9% (inactive).

Q: Which “activity change, negative = growth inhibition” value does the source give for COCCCNC(=O)CNC(=O)c1nn(-c2ccc(OC)cc2)c(=O)c2ccccc12 here?
A: Its value is 2.56% (inactive).

Q: With c1ccc(C(c2ccccc2)N2CCN(Cc3nnnn3C3CCCCC3)CC2)cc1 as the compound, how does the Potency read?
A: Its Potency is 20.6 µM (active).

Q: With CCOc1ccccc1NC(=O)CSc1ncc(S(=O)(=O)c2ccc(C(C)(C)C)cc2)c(=O)[nH]1 as the compound, how does the “activity change, negative = growth inhibition” value read?
A: Its value is -3.29% (inactive).

Q: Which “activity change, negative = growth inhibition” value does the source give for COc1ccc(NC(=O)Nc2ccc3nc(C)c(C)nc3c2)cc1 here?
A: The value was -20.1% (inactive).

Q: With Cc1ccc(C(=O)Nc2nc(-c3ccccc3)ns2)cc1 as the compound, how does the “activity change, negative = growth inhibition” value read?
A: The value was -25.5% (inactive).

Q: For COCOCCn1cc(CN2CCS(=O)(=O)N(Cc3ccc(-c4ccc(OC)cc4)cc3)C(CC(C)C)C2=O)nn1 (stereo unspecified), which Potency is on record?
A: Its Potency is 10.3 µM (active).

Q: With Cc1cc(N2C(=O)C(=O)/C(=C(/O)c3ccc(Cl)cc3)C2c2cccc(Br)c2)no1 (stereo unspecified) as the compound, how does the “activity change, negative = growth inhibition” value read?
A: Its value is -5.42% (inactive).

Q: Which “activity change, negative = growth inhibition” value does the source give for Cc1cccc2[nH]c(CN(C)C(=O)C3CCC(=O)N(CCc4ccccc4)C3)nc12 (stereo unspecified) here?
A: Its value is -10.5% (inactive).

Q: Which “activity change, negative = growth inhibition” value does the source give for O=C(COc1ccccc1F)OCc1cc(=O)n2nc(C3CCCCC3)sc2n1 here?
A: Its value is 5.26% (inactive).

Q: With Cc1nc(SCC(=O)Nc2cc(C)on2)c2c(C)c(C)sc2n1 as the compound, how does the “activity change, negative = growth inhibition” value read?
A: The value was -14.9% (inactive).

Q: For c1ccc2c(c1)OCCOCCOCCO2, which “activity change, negative = growth inhibition” value is on record?
A: Its value is 1.21% (inactive).

Q: Which Potency does the source give for CCCCn1c(SCc2ncc(-c3ccccc3)o2)nc2cc(S(N)(=O)=O)ccc21 here?
A: Its Potency is 9.2 µM (active).

Q: For COc1ccc(C2C(C#N)=C(/N=C/N3CCOCC3)OC3=C2C(=O)CC(C)(C)C3)cc1OC (stereo unspecified), which “activity change, negative = growth inhibition” value is on record?
A: Its value is -4.9% (inactive).

Q: Which “activity change, negative = growth inhibition” value does the source give for O=C(C1Cc2ccccc2CN1C(=O)c1ccco1)N1CCN(c2ccccc2)CC1 (stereo unspecified) here?
A: Its value is -5.87% (inactive).

Q: Which “activity change, negative = growth inhibition” value does the source give for Cc1ccc(CCN2CC(C(=O)NCCc3ccccc3)CC2=O)cc1 (stereo unspecified) here?
A: The value was -19.1% (inactive).

Q: Which “activity change, negative = growth inhibition” value does the source give for O=C(NNS(=O)(=O)c1ccc(F)cc1)c1cnccn1 here?
A: The value was -10% (inactive).

Q: With O=C(Cc1ccccc1)N1CCN(S(=O)(=O)c2ccc([N+](=O)[O-])cc2)CC1 as the compound, how does the “activity change, negative = growth inhibition” value read?
A: The value was -11.9% (inactive).

Q: For CC(C)OC(=O)c1ccc(NCc2cc(O)ccc2O)cc1Cl, which Potency is on record?
A: Its Potency is 2.59 µM (active).

Q: With COc1cc(C(=O)OCc2cc(=O)n3ccsc3n2)ccc1OC(C)C as the compound, how does the Potency read?
A: The Potency was 20.6 µM (active).

Q: For O=C(O)CCC(=O)Nc1nc2ccc([N+](=O)[O-])cc2s1, which “activity change, negative = growth inhibition” value is on record?
A: Its value is 4.77% (inactive).

Q: Which “activity change, negative = growth inhibition” value does the source give for Clc1cc(-c2ccc(/C=N/n3cnnc3)o2)ccc1Br here?
A: Its value is -18.8% (inactive).

Q: With Cc1sc(NC(=O)C2=COCCO2)c(C#N)c1C as the compound, how does the “activity change, negative = growth inhibition” value read?
A: Its value is -25.1% (inactive).

Q: For Cc1ccc2c(c1)c1c(c(=O)n(-c3ccccc3)c(=O)n1CC(=O)c1ccc(Cl)cc1)n2C, which “activity change, negative = growth inhibition” value is on record?
A: Its value is -11.5% (inactive).

Q: With CSc1ccc(C#N)cc1NC(=O)c1ccc(Cl)cc1 as the compound, how does the “activity change, negative = growth inhibition” value read?
A: Its value is -21.7% (inactive).

Q: For COc1ccc(NC(=O)C2CCC(CNc3c(N4CCCCC4)c(=O)c3=O)CC2)c(OC)c1 (stereo unspecified), which “activity change, negative = growth inhibition” value is on record?
A: The value was -15.1% (inactive).

Q: For COc1ccc(OC)c(C(O)c2nc3ccccc3n2C)c1 (stereo unspecified), which “activity change, negative = growth inhibition” value is on record?
A: The value was 13.2% (inactive).

Q: With CCOc1cc(C(=O)Nc2c(C)ccc3nsnc23)cc(OCC)c1OCC as the compound, how does the “activity change, negative = growth inhibition” value read?
A: Its value is -22.1% (inactive).

Q: Which Potency does the source give for Cc1cc(C)n(CC(O)CN(c2ccccc2)S(=O)(=O)c2ccc3ccccc3c2)n1 (stereo unspecified) here?
A: Its Potency is 23.1 µM (active).

Q: With COc1ccc(-c2[nH][nH]c(=O)c2NC(=O)c2ccc([N+](=O)[O-])cc2)cc1 as the compound, how does the “activity change, negative = growth inhibition” value read?
A: Its value is 4.8% (inactive).

Q: Which “activity change, negative = growth inhibition” value does the source give for COc1ccc(NC(=O)c2sccc2SCC#N)cc1 here?
A: The value was -7.74% (inactive).

Q: With Cc1cccc(NC(=O)CN2C(=O)CNC2=O)c1 as the compound, how does the “activity change, negative = growth inhibition” value read?
A: The value was -8.76% (inactive).

Q: Which “activity change, negative = growth inhibition” value does the source give for Cc1ccccc1OCC(=O)NNC(=O)c1cc(S(=O)(=O)N(C)C)ccc1N1CCCC1 here?
A: Its value is -22.5% (inactive).

Q: For O=C(COC(=O)CCc1c[nH]c(=O)[nH]1)Nc1ccccc1Cl, which “activity change, negative = growth inhibition” value is on record?
A: The value was -3.82% (inactive).

Q: For CCOc1ccc(S(=O)(=O)NCCSc2ccccc2)cc1, which “activity change, negative = growth inhibition” value is on record?
A: Its value is 2.24% (inactive).

Q: Which “activity change, negative = growth inhibition” value does the source give for COC(=O)Cc1c(O)ccn(Cc2cccc(C(F)(F)F)c2)c1=O here?
A: The value was -26% (inactive).

— PubChem BioAssay AID686978 (National Center for Advancing Translational Sciences (NCATS), 2013)
